Source: PubChem
BAZ2B block: BAZ2B (human) inhibition; Q9UIF8; AlphaScreen BAZ2B-H3K14Ac peptide displacement; Potency, µM (doses to about 114 µM), without a hit: top-dose activity change, negative = inhibition, most hits filed as inhibitors; 4.4% of 360,000 active; AID 504333; note: % is set by controls: 0 for no effect and ±100 for the full control effect; nearly all actives have a fitted effect of over 60% in size
Target sequence (Q9UIF8 whole entry, looked up): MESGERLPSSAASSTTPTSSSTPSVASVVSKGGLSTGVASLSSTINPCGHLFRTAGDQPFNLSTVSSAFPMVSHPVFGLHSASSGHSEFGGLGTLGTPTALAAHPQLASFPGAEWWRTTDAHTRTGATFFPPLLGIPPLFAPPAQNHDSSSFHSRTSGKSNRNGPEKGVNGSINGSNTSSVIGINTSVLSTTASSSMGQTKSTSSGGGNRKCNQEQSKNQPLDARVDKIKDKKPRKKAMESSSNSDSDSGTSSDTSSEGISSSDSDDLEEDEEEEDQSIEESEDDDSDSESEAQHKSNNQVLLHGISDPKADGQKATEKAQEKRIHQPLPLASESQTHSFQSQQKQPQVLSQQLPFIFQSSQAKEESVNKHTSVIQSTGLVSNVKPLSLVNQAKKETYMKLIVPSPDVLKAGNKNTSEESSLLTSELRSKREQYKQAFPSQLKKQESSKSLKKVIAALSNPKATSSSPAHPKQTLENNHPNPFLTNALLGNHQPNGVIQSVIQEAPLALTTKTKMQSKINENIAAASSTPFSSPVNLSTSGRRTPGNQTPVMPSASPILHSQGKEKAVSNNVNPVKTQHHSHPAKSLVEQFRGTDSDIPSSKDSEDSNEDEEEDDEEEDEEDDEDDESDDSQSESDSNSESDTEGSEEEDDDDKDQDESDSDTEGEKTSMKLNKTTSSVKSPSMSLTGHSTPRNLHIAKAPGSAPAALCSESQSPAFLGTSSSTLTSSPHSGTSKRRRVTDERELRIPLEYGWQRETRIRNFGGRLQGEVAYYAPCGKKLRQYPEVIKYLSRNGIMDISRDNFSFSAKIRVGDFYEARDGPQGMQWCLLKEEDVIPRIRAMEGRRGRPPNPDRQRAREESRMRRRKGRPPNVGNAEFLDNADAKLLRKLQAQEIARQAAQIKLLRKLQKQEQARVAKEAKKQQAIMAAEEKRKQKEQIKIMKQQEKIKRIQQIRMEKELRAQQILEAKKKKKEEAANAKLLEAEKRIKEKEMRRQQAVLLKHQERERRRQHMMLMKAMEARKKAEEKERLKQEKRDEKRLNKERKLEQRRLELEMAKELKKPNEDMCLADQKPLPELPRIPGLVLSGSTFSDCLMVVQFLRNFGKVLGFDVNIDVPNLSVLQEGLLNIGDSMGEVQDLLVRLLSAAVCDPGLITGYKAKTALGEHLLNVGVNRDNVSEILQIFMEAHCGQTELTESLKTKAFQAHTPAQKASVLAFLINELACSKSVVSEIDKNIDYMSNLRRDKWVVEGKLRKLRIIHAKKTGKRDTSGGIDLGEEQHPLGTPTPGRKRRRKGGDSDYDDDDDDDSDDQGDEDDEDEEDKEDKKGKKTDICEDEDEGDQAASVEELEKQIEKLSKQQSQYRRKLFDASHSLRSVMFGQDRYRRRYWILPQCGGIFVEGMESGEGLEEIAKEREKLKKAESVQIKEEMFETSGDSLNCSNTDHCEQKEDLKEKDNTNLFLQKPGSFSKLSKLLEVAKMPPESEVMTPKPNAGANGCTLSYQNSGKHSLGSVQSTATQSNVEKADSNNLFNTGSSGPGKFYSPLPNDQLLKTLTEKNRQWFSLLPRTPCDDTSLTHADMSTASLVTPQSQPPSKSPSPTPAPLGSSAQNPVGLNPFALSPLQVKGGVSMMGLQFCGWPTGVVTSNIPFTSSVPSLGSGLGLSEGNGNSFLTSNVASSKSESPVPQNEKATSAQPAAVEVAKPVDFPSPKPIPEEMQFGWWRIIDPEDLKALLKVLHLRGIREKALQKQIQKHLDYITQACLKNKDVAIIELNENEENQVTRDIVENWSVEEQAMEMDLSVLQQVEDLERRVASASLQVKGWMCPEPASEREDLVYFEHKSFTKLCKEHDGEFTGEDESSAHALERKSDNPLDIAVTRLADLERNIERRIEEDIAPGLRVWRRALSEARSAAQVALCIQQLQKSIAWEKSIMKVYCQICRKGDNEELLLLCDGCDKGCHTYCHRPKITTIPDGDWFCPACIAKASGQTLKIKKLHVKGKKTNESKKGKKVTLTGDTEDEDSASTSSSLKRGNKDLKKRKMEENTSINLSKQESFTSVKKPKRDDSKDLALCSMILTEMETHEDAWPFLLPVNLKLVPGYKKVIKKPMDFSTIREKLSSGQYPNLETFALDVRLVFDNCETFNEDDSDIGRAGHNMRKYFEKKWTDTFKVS
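AlphaScreen displacement: compounds (up to 110uM) incubated 30 min at room temperature with a preformed 50 nM BAZ2B/50 nM biotinylated H3K14Ac peptide complex in PBS pH 7.4 with Tween-20. Donor and acceptor beads at 10 ug/mL final added, 20 min light-protected before reading.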
HP1b chromo inh: HP1-beta chromodomain-methylated histone interaction inhibition. AlphaScreen HP1-beta / biotin-H3K9me3 peptide binding. Potency, µM (top dose mostly 114 µM), for inactives: at the top dose activity change, negative = inhibition, hits mostly inhibitors. 0.56% of 390,000 active. AID 540317; note: nearly all actives have a fitted effect of over 70% in size
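AlphaScreen: HP1-beta (50 nM) preformed 30 min with biotin-H3(1-18)K9me3 peptide (50 nM) in PBS pH 7.4, 0.01% Tween-20. Compound added for 30 min at RT, then streptavidin donor/nickel chelate acceptor beads (10 ug/mL) for 30 min.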
JMJD2A Tudor: inhibitors of human JMJD2A Tudor domain | O75164 | AlphaScreen JMJD2A-Tudor / H3K4me3 peptide binding | Potency, µM (top dose mostly 114 µM), inactives show at the highest dose activity change, negative = inhibition, usual class: inhibitors | 4.4% of 390,000 active | AID 504339; note: % is set by controls: 0 for no effect and ±100 for the full control effect; nearly all actives have a fitted effect of over 50% in size
PLK1 PBD block: blocks phosphopeptide binding to human PLK1 polo-box domain. Potency, µM, without a hit: max response, negative = inhibition, most hits filed as inhibitors. Plk1 PBD binding of FITC phosphopeptide, fluorescence polarization. P53350. 2.8% of 360,000 active; note: series mostly up to about 57 µM; % is set by controls: 0 for no effect and ±100 for the full control effect; nearly all actives have a fitted effect of over 65% in size
VDR inh: vitamin D3 receptor (human) inhibition; P11473; VDR-SRC2-3 peptide fluorescence polarization, 2 h; Potency, µM, for inactives: max response, negative = inhibition, actives largely listed as inhibitors; 0.93% of 400,000 active; note: % is set by controls: 0 for no effect and ±100 for the full control effect
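Measured by FP: displacement of SRC2-3 coactivator peptide from VDR by library compounds, following a two-hour ambient incubation.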
G9a block: blocks human histone lysine methyltransferase G9a; Q96KQ7; G9a H3K9 monomethylation, AlphaScreen, 2 h; Potency, µM (series often up to 102 µM), for inactives: at the highest dose activity, negative = inhibition, actives largely listed as inhibitors; 8.8% of 350,000 active; note: % is set by controls: 0 for no effect and ±100 for the full control effect; nearly all actives have a fitted effect of over 75% in size
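G9a (20 nM) preincubated 15 min RT with compounds, then 500 nM biotinylated H3K9 peptide and 20 uM SAM added; 2 h RT reaction. Monomethyl-H3K9 product detected by AlphaScreen with anti-H3K9me1 antibody, streptavidin donor and anti-rabbit IgG acceptor beads.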
An asterisk follows results filed as active; ? = inconclusive; nt = not tested or not shown; ! = a repeat was not active; [ ] = remark or other dose. An excerpt weighted towards active compounds, which were near 11% of everything screened. Calls come from the whole dose curve; as a rule, active = well fitted curve in the direction sought with a large enough effect; inconclusive = small, poorly fitted or top-dose-only effect, or another doubt; inactive = no such curve, though single readings can be large; an effect the other way counts as inactive or inconclusive. Potency is the fitted concentration of half-maximal effect.

SMILES	BAZ2B block	HP1b chromo inh	JMJD2A Tudor	PLK1 PBD block	VDR inh	G9a block
O=S(=O)(NCCc1csc2nc(-c3ccc(Cl)cc3)nn12)c1ccc2c(c1)OCCO2	-6%	35%	1%	nt	5%	-6%[59 µM]
Cc1noc(/C=C/c2cccs2)c1S(=O)(=O)N1CCC(C(=O)Nc2ccc(F)c(Cl)c2)CC1	nt	26%	-11%	nt	-17%	-3%[59 µM]
COCc1cc(C)nc2sc(C(=O)Nc3ccc(OC(F)(F)F)cc3)c(N)c12	3%	41%	2%	nt	-15%	0%[59 µM]
O=C(c1ccncc1)N1CCC[C@@]2(CCN(c3ccccn3)C2)C1	nt	nt	nt	nt	?	13%[12.7 µM]
Nc1nc(NC(=O)c2cccnc2)nn1-c1ccccc1	79µM*	8%	11µM*	1%	3%	14µM*
Cc1cc(NC(=O)CSc2nnnn2-c2cc(Cl)ccc2C)no1	5%	-9%	-7%	-1%	9%	15%
COCCCNc1nc2c(c(=O)[nH]c(=O)n2C)n1CC(O)COc1ccccc1C (stereo unspecified)	-4%	-5%	-30%	24µM*	-15%	-20%
O=C(CSc1nn(-c2ccccc2)c(=S)s1)Nc1ncccn1	-24%	24%	-13%	-5%	4%	-21%
O=C(CN1C(=O)C2C3C=CC(C3)C2C1=O)OCC(=O)c1ccc([N+](=O)[O-])cc1 (stereo unspecified)	2%	9%	-13%	-5%	-12%	40µM*
COc1ccccc1/C=C(/C(=O)OCC(=O)Nc1ccc(N(C)C)cc1)c1ccccc1	10µM*	?	?	-19%	-7%	10µM*
Cc1ccc(OC(=O)CN2C(=O)c3ccccc3C2=O)cc1C	16%	16%	-6%	-4%	12%	21%
NC(=O)CSc1nc2ccccc2c(=O)n1CCc1ccccc1	8%	24%	-2%	-18%	8%	79µM*
Cc1c(/C=N/NC(N)=O)c2ccccn2c1C(=O)c1ccncc1	-37%	4%	?	-1%	-12%	45µM*
COc1ccc(N2CCN(C(=O)c3[nH]c4ccc(OC)cc4c3C)CC2)cc1	?	?	28µM*	27µM*	-21%	40µM*
CC(C)C[C@H]1CNC(=O)C(=O)N1C[C@@H]1CCCN1C[C@H](CC(C)C)N1C[C@H](Cc2ccc(O)cc2)N(CCc2ccccc2)C(=O)C1=O	nt	nt	nt	-12%	nt	nt
S=c1nc(-c2ccco2)[nH][nH]1	?	?	7.1µM*	-15%	2%	1.8µM*
O=C(O)/C=C/c1cnc2ccccc2c1	-15%	27%	-13%	-8%	11%	50µM*
O=C(NNC(=O)c1ccc(F)cc1)C(=O)N1CCCCC1	8%	10%	25µM*	-10%	-3%	?
COc1ccc(C(=O)N/N=C/c2cc(Br)ccc2O)cc1OC	-14%	?	-19%	-7%	16%	nt
N=C(N)SCc1nc2ccccc2c(=O)n1-c1ccccc1	-28%	-20%	?	8.4µM*!	?	45µM*
CCOC(=O)c1[nH]c(C)c(CCC(=O)NCc2cccc(C)c2)c1C	-3%	17%[57 µM]	-27%	nt	1%	-27%[59 µM]
CCOc1ccc(Br)cc1/C=N/O	2%	16%	-1%	-1%	-3%	4%[59 µM]
COc1cc(C(=O)NC(c2ccc(Cl)cc2)c2cc(Cl)c3cccnc3c2O)cc(OC)c1OC (stereo unspecified)	3%	65%	-17%	nt	-3%	22%[59 µM]
Clc1ncc(CN2CCN(c3ccccc3)CC2)s1	-39%	24%	-10%	5%	7%	-1%
Cc1cc(C)nc(NN2C(=O)C=CC2=O)n1	1%	?	?	?	?	2.8µM*
SMILES	BAZ2B block	HP1b chromo inh	JMJD2A Tudor	PLK1 PBD block	VDR inh	G9a block
Fc1cccc(Nc2ncnc3sc4c(c23)CCC4)c1	6%	38%	-6%	3%	0%	20µM*
COCCn1c(C)cc(C(=O)CSc2nncn2-c2ccccc2)c1C	-33%	14%	-20%	-6%	2%	50µM*
O=C(Nc1nncs1)C1CC(=O)N(C2CCCC2)C1 (stereo unspecified)	2%	32%	-32%	-12%	21%	60%
CCCC(=O)Nc1c(C(=O)OCC)[nH]c2ccccc12	5%	12%	-13%	-14%	-8%	-14%[59 µM]
COc1ccc(NCc2cc3cc4c(cc3n(CC(=O)Nc3ccc(F)cc3F)c2=O)OCO4)cc1	-39%	28%	-18%	nt	10%	?
COc1ccc(-c2cc(C(F)(F)F)nc(SCCC(=O)Nc3ccc(OC)c(OC)c3)n2)cc1	-6%	17%	-10%	nt	-4%	4%[59 µM]
O=[N+]([O-])c1ccc(CNc2cccc(F)c2)s1	-36%	-6%	?	-1%	7%	50µM*
Nc1ccc2nc(-c3cccc(-c4nc5ccc(N)cc5[nH]4)n3)[nH]c2c1	25µM*	?	45µM*	-1%	11%	11µM*
COC(=O)c1c(C(=O)OC)c(-c2ccc(Cl)cc2)n2c1CS(=O)(=O)C2	-11%	0%	?	4.2µM*	?	0%
Cc1cc(C)cc(NC(=O)C2CCN(C(=O)[C@@H]3Cc4ccccc4CN3)CC2)c1	?	30%	22µM*	4.7µM*	?	50µM*
CN(C)S(=O)(=O)c1ccc(Cl)c(NC(=O)CN2CCc3ccccc3C2)c1	-39%	55%	-14%	-4%	13%	45µM*
COc1cccc(CN2CCNC(=O)C2CC(=O)NCc2cc(C(C)C)no2)c1 (stereo unspecified)	2%	28%	-1%	-3%	8%	50µM*
O=C(/C=C/c1ccccc1Cl)Nc1ccccc1	3%	52%	2%	1%	11%	nt
CCOc1ccccc1N(C)C(=O)c1ccc2c(=O)n3c(nc2c1)CCCCC3	-6%	1%	-28%	24µM*	-22%	nt
O=C(Nc1ccc2c(c1)CCCN2C(=O)c1cccs1)c1ccccc1Cl	-24%	14%	-25%	nt	-4%	-7%[59 µM]
CC(C)c1ccc2c(c1)CCC1C(C)(C(N)=O)CCCC21C (stereo unspecified)	nt	nt	nt	nt	-14%	nt
Cc1oc(C(C)(C)C)cc1C(=O)Nc1cccc(/C=C\C(=O)O)c1	?	14%	-27%	-10%	-10%	-20%[59 µM]
CN(C)C1(CNC(=O)COc2ccc([N+](=O)[O-])cc2)CCCCC1	-11%	32%	-5%	nt	6%	-28%[59 µM]
